Records with an inconclusive call do not appear. Calls of active or inactive are those of the source. Calls come from the whole dose curve; as a rule, active = well fitted curve in the direction sought with a large enough effect; inconclusive = small, poorly fitted or top-dose-only effect, or another doubt; inactive = no such curve, though single readings can be large; an effect the other way counts as inactive or inconclusive.
Experiments:
[1] = Cell Viability - LYMP2-017 (AID 972); note: nearly all actives have a fitted effect of over 55% in size; note: potency is the fitted concentration of half-maximal effect
Procedure, shortened: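 Luminescent ATP read-out (CellTiter-Glo, 30 min RT) reports viable cell number. Cells: human lymphoblastoid line, 2500 per well, 5 hr preincubation, 24 hr compound exposure at 37 C. AC50 is derived from qHTS concentration-response data using the standard Hill model.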

[2] = Cell Viability - LYMP2-019 (AID 973); note: nearly all actives have a fitted effect of over 55% in size; note: potency is the fitted concentration of half-maximal effect
Procedure, shortened: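 qHTS, 1536-well; 2500 cells/well; 5 hr pre-incubation, 24 hr compound exposure, 37 C; CellTiter-Glo added, 30 min RT; luminescence read; AC50 via standard Hill equation.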

[3] = Cell Viability - LYMP2-021 (AID 974);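 note: compound exposure lasts 24 hours at 37 °C; nearly all actives have a fitted effect of over 55% in size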; note: potency is the fitted concentration of half-maximal effect
Procedure, shortened: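 ATP luminescence (CellTiter-Glo, 30 min RT) after 24 h compound exposure at 37 C; 2500 human lymphoblastoid cells/well, 5 h settle beforehand. Cytotoxicity = concentration-dependent ATP drop, AC50 by Hill fit.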

[4] = Cell Viability - LYMP2-023 (AID 975); note: nearly all actives have a fitted effect of over 55% in size; note: potency is the fitted concentration of half-maximal effect
Procedure, shortened: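 CellTiter-Glo luminescence after 30 min at room temperature; decrease in intracellular ATP reflects toxicity. Cells: human lymphoblastoid line, 2500/well, 24 hr compound exposure at 37 C. AC50 fitted to standard Hill equation from concentration-response.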

[5] = Cell Viability - LYMP2-025 (AID 976); note: series mostly up to about 92 µM
Procedure, shortened: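 CellTiter-Glo luminescence (cellular ATP) after 24 h compound exposure at 37 C; LYMP2-025 human lymphoblastoid cells, 2500/well, complete medium. Tetraoctylammonium bromide positive control. AC50 by Hill equation fit of qHTS concentration-response.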

[6] = Cell Viability - LYMP2-002 (AID 977); note: series mostly up to about 92 µM
Procedure, shortened: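 In this qHTS viability screen, 2500 human lymphoblastoid cells per well receive compound for 24 hr at 37 C, and luciferase-based ATP luminescence gives the viability signal. Tetraoctylammonium bromide serves as positive control.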

[7] = Cell Viability - LYMP2-006 (AID 978); note: nearly all actives have a fitted effect of over 60% in size; note: potency is the fitted concentration of half-maximal effect
Procedure, shortened: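 Human lymphoblastoid cells, 2500 per well, were preincubated 5 hr at 37 C, then exposed to compounds for 24 hr at 37 C in complete medium. Viability was read as intracellular ATP by CellTiter-Glo luminescence; AC50 from Hill-equation fits of qHTS concentration-response data.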

[8] = Cell Viability - LYMP2-007 (AID 979);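 note: cells exposed to compound for 24 h before reading; nearly all actives have a fitted effect of over 60% in size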; note: potency is the fitted concentration of half-maximal effect
Procedure, shortened: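 qHTS cytotoxicity: 2500 cells/well, 5 hr 37 C settle, compound 24 hr 37 C, CellTiter-Glo 30 min RT, luminescence. Decrease in ATP = toxicity. AC50 by standard Hill equation; tetraoctylammonium bromide positive control.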

[9] = Cell Viability - LYMP2-008 (AID 980); note: nearly all actives have a fitted effect of over 60% in size; note: potency is the fitted concentration of half-maximal effect
Procedure, shortened: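 Luminescent ATP read-out (CellTiter-Glo, 30 min RT) after 24 hr compound exposure at 37 C of human lymphoblastoid cells in complete medium. Decrease in ATP taken as cytotoxicity; AC50 derived by standard Hill fit of qHTS concentration-response data.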

[10] = Cell Viability - LYMP2-010 (AID 981); note: nearly all actives have a fitted effect of over 55% in size; note: potency is the fitted concentration of half-maximal effect
Procedure, shortened: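 qHTS cytotoxicity, 1536-well: 2500 cells/well, 5 hr settle, 24 hr compound at 37 C, CellTiter-Glo 30 min RT, luminescence read. Decrease in ATP = toxicity; AC50 via standard Hill equation. Positive control tetraoctylammonium bromide.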

[11] = Cell Viability - LYMP2-012 (AID 982); note: potency is the fitted concentration of half-maximal effect
[12] = Cell Viability - LYMP2-014 (AID 983); note: nearly all actives have a fitted effect of over 50% in size; note: potency is the fitted concentration of half-maximal effect
Procedure, shortened: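 2500 cells/well, 5 hr 37 C; cpd 24 hr 37 C, complete medium; CellTiter-Glo 30 min RT, luminescence; ATP loss = toxicity; AC50 via Hill eqn; tetraoctylammonium bromide positive control.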

[13] = Cell Viability - LYMP2-016 (AID 984); note: nearly all actives have a fitted effect of over 55% in size; note: potency is the fitted concentration of half-maximal effect
Procedure, shortened: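 Human lymphoblastoid cells (LYMP2-016), 2500/well in complete medium, preincubated 5 hr at 37 C, then compound-treated 24 hr at 37 C. Intracellular ATP read by CellTiter-Glo luminescence after 30 min at room temperature; AC50 from Hill-equation concentration-response fits.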

[14] = Cell Viability - LYMP2-018 (AID 985); note: nearly all actives have a fitted effect of over 50% in size; note: potency is the fitted concentration of half-maximal effect
Procedure, shortened: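 2500 cells/well; 5 hr 37 C; cmpd 24 hr 37 C, complete medium; CellTiter-Glo 30 min RT; luminescence. Tetraoctylammonium bromide positive control. AC50 via Hill fit.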

[15] = Cell Viability - LYMP2-022 (AID 987); note: nearly all actives have a fitted effect of over 55% in size; note: potency is the fitted concentration of half-maximal effect
Procedure, shortened: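 Luminescent ATP read-out (CellTiter-Glo, 30 min, RT) after 24 hr, 37 C compound exposure of 2500 human lymphoblastoid cells/well in complete medium. Cytotoxicity taken as concentration-dependent ATP loss; AC50 from standard Hill equation.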

[16] = Cell Viability - LYMP2-026 (AID 989); note: nearly all actives have a fitted effect of over 50% in size
Procedure, shortened: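 qHTS cytotoxicity: 2500 cells/well, 5 hr 37 C, compound 24 hr 37 C, CellTiter-Glo 30 min RT, luminescence. Tetraoctylammonium bromide positive control. AC50 via standard Hill fit.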

[17] = Cell Viability - LYMP1-002 - Assay at 24 hr (AID 993); note: potency is the fitted concentration of half-maximal effect
Procedure, shortened: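 CellTiter-Glo luminescence (intracellular ATP) after 24 h compound exposure, 37 C, in LYMP1-002 human lymphoblastoid cells; decreased ATP taken as cytotoxicity. AC50 from standard Hill fit of concentration-response curves.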

[18] = Cell Viability - LYMP1-002 - Assay at 40 hr (AID 994); note: nearly all actives have a fitted effect of over 60% in size
Procedure, shortened: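 qHTS cytotoxicity; 2500 cells/well, 5 hr 37 C settle, compound 40 hr 37 C. CellTiter-Glo, 30 min RT, luminescence (ATP). Concentration-response, Hill fit → AC50. Pos. ctrl tetraoctylammonium bromide.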

[19] = biological target: Alpha-galactosidase A (Homo sapiens) (UniProt P06280); experiment: Counterscreen for Glucocerebrosidase Inhibitors: qHTS Assay for Human alpha-Galactosidase at pH 4.5 (AID 992)
Procedure, shortened: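 Each compound is preincubated briefly with 2 nM enzyme before substrate addition (80 uM); plates then sit 20 min at ambient temperature, are quenched with 1M NaOH/1M glycine, and read fluorometrically.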

[20] = biological target: alpha-glucosidase (Oryza sativa, rice) (UniProt Q653V4); experiment: Counterscreen for Glucocerebrosidase Inhibitors: qHTS Assay for Rice alpha-Glucosidase at pH 5.0 (AID 997)
Procedure, shortened: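 Endpoint fluorogenic assay at pH 5.0: compounds (0.7 nM to 77 uM) titrated against 4 nM rice enzyme and 400 uM 4-MU-alpha-glucoside for 20 min at room temperature; NaOH/glycine stop, read ex 365/em 440 nm, Hill-fitted AC50.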

Measured: Potency

Sequence of Alpha-galactosidase A (Homo sapiens) (P06280 whole entry, looked up): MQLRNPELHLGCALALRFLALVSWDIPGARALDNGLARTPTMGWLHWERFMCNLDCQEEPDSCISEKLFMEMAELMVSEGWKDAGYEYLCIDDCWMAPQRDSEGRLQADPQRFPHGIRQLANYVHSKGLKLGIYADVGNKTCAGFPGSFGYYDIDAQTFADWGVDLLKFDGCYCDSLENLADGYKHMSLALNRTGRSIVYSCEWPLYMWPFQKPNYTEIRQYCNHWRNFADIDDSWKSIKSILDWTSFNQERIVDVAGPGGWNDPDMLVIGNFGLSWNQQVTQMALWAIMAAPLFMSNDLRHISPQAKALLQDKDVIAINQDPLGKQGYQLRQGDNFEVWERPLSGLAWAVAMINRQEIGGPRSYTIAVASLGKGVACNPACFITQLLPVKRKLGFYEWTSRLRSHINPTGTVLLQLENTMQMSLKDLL

Cc1ccc(S(=O)(=O)O)cc1C
inactive: [1] | [2] | [3] | [4] | [5] | [6] | [7] | [8] | [9] | [10] | [11] | [12] | [13] | [14] | [15] | [16] | [17] | [18]

OB(O)O
inactive: [1] | [2] | [3] | [4] | [5] | [6] | [7] | [8] | [9] | [10] | [11] | [12] | [13] | [14] | [15] | [16] | [17] | [18]

OCC(O)CO
inactive: [1] | [2] | [3] | [4] | [5] | [6] | [7] | [8] | [9] | [10] | [11] | [12] | [13] | [14] | [15] | [16] | [17] | [18]

CC1=CCC2CC1C2(C)C (stereo not drawn)
inactive: [1] | [2] | [3] | [4] | [5] | [6] | [7] | [8] | [9] | [10] | [11] | [12] | [13] | [14] | [15] | [16] | [17] | [18]

Nc1ncnc2c1ncn2[C@H]1CC[C@@H](CO)O1
inactive: [1] | [2] | [3] | [4] | [5] | [6] | [7] | [8] | [9] | [10] | [11] | [12] | [13] | [14] | [15] | [16] | [17] | [18]

Nc1nccs1
inactive: [1] | [2] | [3] | [4] | [5] | [6] | [7] | [8] | [9] | [10] | [11] | [12] | [13] | [14] | [15] | [16] | [17] | [18]

CCCCO
inactive: [1] | [2] | [3] | [4] | [5] | [6] | [7] | [8] | [9] | [10] | [11] | [12] | [13] | [14] | [15] | [16] | [17] | [18]

C=C1C(CCl)(CCl)C2(Cl)C(Cl)C(Cl)C1(Cl)C2(Cl)Cl (stereo not drawn)
active: [1] 50.1 µM | [2] 39.8 µM | [3] 50.1 µM | [4] 50.1 µM | [7] 50.1 µM | [8] 39.8 µM | [9] 31.6 µM | [10] 39.8 µM | [11] 39.8 µM | [12] 50.1 µM | [13] 50.1 µM | [14] 50.1 µM | [15] 39.8 µM | [17] 50.1 µM

O=P(O)(O)O
inactive: [1] | [2] | [3] | [4] | [5] | [6] | [7] | [8] | [9] | [10] | [11] | [12] | [13] | [14] | [15] | [16] | [17] | [18]

Cc1cc(C)c(NC(=O)C[C@H](CC(=O)O)c2cccc3ccccc23)c(C(=O)N2CCC3(CCCC3)CC2)c1
inactive: [19] | [20]

CC1=CC(=O)NS(=O)(=O)O1
inactive: [1] | [2] | [3] | [4] | [5] | [6] | [7] | [8] | [9] | [10] | [11] | [12] | [13] | [14] | [15] | [16] | [17] | [18]

CC(C)(C)CC(C)(C)c1ccc(OCCO)cc1
inactive: [1] | [3] | [4] | [6] | [7] | [8] | [9] | [10] | [11] | [12] | [13] | [14] | [15] | [16] | [17] | [18]

C[C@@](Cc1ccc(O)c(O)c1)(NN)C(=O)O
inactive: [19] | [20]

Oc1cccc(O)c1O
inactive: [1] | [2] | [4] | [5] | [6] | [7] | [9] | [11] | [12] | [13] | [14] | [16] | [17] | [18]

C/C=C/C=C/C(=O)O
inactive: [1] | [2] | [3] | [4] | [5] | [6] | [7] | [8] | [9] | [10] | [11] | [12] | [13] | [14] | [15] | [16] | [17] | [18]

CC(C)O
inactive: [1] | [2] | [3] | [4] | [5] | [6] | [7] | [8] | [9] | [10] | [11] | [12] | [13] | [14] | [15] | [16] | [17] | [18]

Cc1ncc[nH]1
inactive: [1] | [2] | [3] | [4] | [5] | [6] | [7] | [8] | [9] | [10] | [11] | [12] | [13] | [14] | [15] | [16] | [17] | [18]

Nc1ccc(N=Nc2ccccc2)c(N)n1
inactive: [1] | [2] | [3] | [4] | [5] | [6] | [7] | [8] | [9] | [10] | [11] | [12] | [13] | [14] | [15] | [16] | [17] | [18]

NC(N)=O
inactive: [1] | [2] | [3] | [4] | [5] | [6] | [7] | [8] | [9] | [10] | [11] | [12] | [13] | [14] | [15] | [16] | [17] | [18]

CC[C@H]1OC(=O)[C@H](C)[C@@H](O[C@H]2C[C@@](C)(OC)[C@@H](O)[C@H](C)O2)[C@H](C)[C@@H](O[C@@H]2O[C@H](C)C[C@H](N(C)C)[C@H]2O)[C@](C)(O)C[C@@H](C)CN(C)[C@H](C)[C@@H](O)[C@]1(C)O
inactive: [1] | [2] | [3] | [4] | [5] | [6] | [7] | [8] | [9] | [10] | [11] | [12] | [13] | [14] | [15] | [16] | [17] | [18]

Source: PubChem BioAssay (NCATS)
